Source: PubChem (National Center for Advancing Translational Sciences (NCATS))
The list is not random: actives were taken first. Their share in the collection is about 0.5%.
GoLoco inh red: qHTS Assay for Inhibitors of RGS12 GoLoco Motif Activity (Red Fluorophore); Potency, µM (titrated, usually from 61.6 µM), for the others: at the top dose activity, negative = inhibition, hits mostly inhibitors; Gai1:RGS12 GoLoco peptide FP, rhodamine, 10 min; AID 880, 2007; 0.44% of 230,000 active; Guanine nucleotide-binding protein G(i) subunit alpha-1 (Homo sapiens), P63096; active = well fitted inhibition curve with a large enough effect, not every such curve was filed as active; inactive = no such curve, though single readings can be large or run the other way; note: potency is the fitted concentration of half-maximal effect; % is set by controls: 0 for no effect and ±100 for the full control effect; nearly all actives have a fitted effect of over 30% in size
ERK EGF inh: qHTS Assay for Inhibitors of the ERK Signaling Pathway using a Homogeneous Screening Assay; Stimulation with EGF; HEK293-V1b, EGF-stimulated phospho-ERK AlphaScreen; Potency, µM (top dose mostly 11.5 µM), for the others: top-dose activity change, negative = inhibition, most hits filed as inhibitors; 0.41% of 130,000 active;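 note: potency is the fitted concentration of half-maximal effect; plate controls were stimulated vehicle wells for no effect and unstimulated vehicle basal for full effect; nearly all actives have a fitted effect of over 55% in size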
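Homogeneous cell-based phospho-ERK assay: HEK293/V1b cells in 1% FBS, compound 30 min then EGF 5 min, AlphaScreen luminescence. Activity normalized between DMSO and 25 nM EGF controls; AC50 from Hill modelling.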
CBFb-RUNX1 inh: qHTS Assay for Compounds Blocking the Interaction Between CBF-beta and RUNX1 for the Treatment of Acute Myeloid Leukemia; Runt-related transcription factor 1 (Homo sapiens) + Core-binding factor subunit beta …; AlphaScreen CBFb-His/RUNX1-biotin binding, biochemical; Potency, µM (highest dose often 59.8 µM), inactives show at the top dose activity, negative = inhibition, usual class: inhibitors; 230,000 tested, under 10 active; note: % of control where 0% means no effect
Target sequence (Q01196 whole entry, looked up): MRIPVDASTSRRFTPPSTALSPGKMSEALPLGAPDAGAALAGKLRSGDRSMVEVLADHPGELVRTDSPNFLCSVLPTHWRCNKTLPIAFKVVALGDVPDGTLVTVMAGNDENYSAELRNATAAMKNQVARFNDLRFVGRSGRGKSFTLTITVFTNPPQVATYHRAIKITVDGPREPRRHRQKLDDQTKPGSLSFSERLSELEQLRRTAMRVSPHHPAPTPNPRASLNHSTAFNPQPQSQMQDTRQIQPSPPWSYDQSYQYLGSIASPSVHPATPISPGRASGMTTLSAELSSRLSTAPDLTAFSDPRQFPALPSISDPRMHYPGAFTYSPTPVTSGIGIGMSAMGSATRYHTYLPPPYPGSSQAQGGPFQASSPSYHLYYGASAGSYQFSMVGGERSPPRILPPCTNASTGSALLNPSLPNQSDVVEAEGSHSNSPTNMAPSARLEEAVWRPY
Target sequence (Q13951 whole entry, looked up): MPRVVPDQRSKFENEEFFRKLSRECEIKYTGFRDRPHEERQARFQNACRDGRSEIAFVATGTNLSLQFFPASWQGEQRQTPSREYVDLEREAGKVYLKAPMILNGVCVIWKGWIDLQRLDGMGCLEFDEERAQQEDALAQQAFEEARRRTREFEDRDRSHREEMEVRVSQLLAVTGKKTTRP
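CBFb-His/RUNX1-biotin, 30 nM each, preincubated 20 min RT; compound 15 min RT; Ni + streptavidin beads 50 ng each, 90 min RT; AlphaScreen read.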
An asterisk follows results filed as active; u = inconclusive; x = no result shown; ! = repeats disagree; [ ] = remark or other dose. Unless noted, calls come from the whole dose curve; as a rule, active = well fitted curve in the direction sought with a large enough effect; inconclusive = small, poorly fitted or top-dose-only effect, or another doubt; inactive = no such curve, though single readings can be large; an effect the other way counts as inactive or inconclusive.

SMILES | GoLoco inh red | ERK EGF inh | CBFb-RUNX1 inh
COC1[C@@H](OC)C[C@H](C)[C@@H](OC)C2=CC(=O)C=C(NC(=O)/C(C)=C/C=C\[C@H](OC)[C@@H](OC(N)=O)/C(C)=C/[C@@H]1C)C2=O (stereo partly specified) | x | x | 11%
COc1cc2c(cc1OC)-c1c(oc3cc(O)cc(O)c3c1=O)CO2 | 6% | 7% | -21%
Cc1ccc(NCC(=O)c2ccccc2)cc1Cl | -3% | x | 15%
CCN(Cc1ccccc1)c1ccccc1 | -4% | x | 10%[21.7 µM]
OCc1nnn(-c2ccccc2)c1CO | 10% | -15%[57.5 µM] | 15%
Cc1noc(C)c1-c1ccc2ncnc(NC(C)c3ccccc3)c2c1 (stereo unspecified) | x | x | -5%
Cc1[nH]c(=O)cc2ccccc12 | 8.9µM* | x | -10%
COc1ccc2c(c1)C(=O)[C@H](OC(=O)NCc1ccc3c(c1)OCO3)[C@@H](c1ccc(OC)c(Br)c1)O2 | 1% | -5% | -10%
COc1cc(-c2ccc(N=Nc3ccc4c(S(=O)(=O)O)cc(S(=O)(=O)O)c(N)c4c3O)c(OC)c2)ccc1N=Nc1ccc2c(S(=O)(=O)O)cc(S(=O)(=O)O)c(N)c2c1O | 30% | -7% | x
CCc1ccc(Nc2c([N+](=O)[O-])c(=O)oc3ccccc23)cc1 | 3% | 18µM* | -3%
CC(C)C[C@H](NC(=O)c1ccc(NCc2cnc[nH]2)cc1-c1cccc2ccccc12)C(=O)O | x | x | 4%
N[C@@H](Cc1nn[nH]n1)C(=O)O | 4%[14.2 µM] | x | x
CC(C)CC(=O)/C(=C\c1ccc(Cl)cc1Cl)n1cncn1 | -13% | 28µM* | 1%
COc1ccc(COC(=O)N/N=C2/C[C@@H](O)[C@@H](O)[C@@H]3[C@@H]4C(=O)N(C5CCCCC5)C(=O)[C@H]4CC[C@H]23)cc1 | x | x | 3%[13.1 µM]
CCn1c(SCc2nc3scc(-c4ccccc4)c3c(=O)[nH]2)nnc1-c1cccs1 | 75% | 25µM* | -18%
CCOc1ccccc1/C=N/Nc1ccccc1[N+](=O)[O-] | x | x | -24%
O=C(/C=C/c1ccco1)Nc1nc(-c2ccccc2)cs1 | 13% | 25µM* | -10%
O=C(O)c1cccc(NS(=O)(=O)/C=C/c2ccccc2)c1 | 6% | x | 3%
COC(=O)C/C=C/[C@@H](C)[C@H](NC(=O)OCC(Cl)(Cl)Cl)c1cccc(OC)c1 | 35% | 5% | 1%
Cc1cc2c(cc1Cl)C(c1ccccc1C)CC(=O)O2 (stereo unspecified) | -149%[88.7 µM] | x | 28%[89.1 µM]
NCCSc1nc2ccccc2s1 | 2%[14.2 µM] | x | x
Cc1ccc2ncccc2c1 | 12% | x | -7%[21.7 µM]
Cc1cc(C)nc(S/C=C/C(=O)c2ccccc2F)n1 | 7% | 28µM* | -3%
C=CCN1C(=O)S/C(=C/c2ccc(Sc3nc4ccccc4[nH]3)o2)C1=O | -21% | 25µM* | -12%
O=C1C(NS(=O)(=O)c2ccccc2)=C(N2CCN(c3ccc(F)cc3)CC2)C(=O)c2ccccc21 | -2% | 25µM* | x
SMILES | GoLoco inh red | ERK EGF inh | CBFb-RUNX1 inh
CC(C)OC(=O)[C@H]1O[C@H](CCCCOCc2ccccc2)[C@@H](C)[C@H]2O[C@H]21 | 3% | -13% | -8%
CN(C)c1ccc(NC(=O)CSCc2nc3c(nnn3Cc3ccc(F)cc3)c(=O)[nH]2)cc1 | 3.5µM* | x | -22%
Clc1cncc(Cl)c1NNc1c2ccccc2nc2ccccc12 | -5% | 13µM* | 2%
Cc1[nH]c2ccccc2c1/C=N/Nc1ccccc1[N+](=O)[O-] | 6% | 25µM* | x
COc1ccc(OC)c(Nc2nc(=O)c3cccnc3s2)c1 | 25µM* | 4% | -4%
CCOC(=O)N1CCN(/[N+]([O-])=N/Oc2ccc([N+](=O)[O-])cc2[N+](=O)[O-])CC1 | x | x | 3%
COC(=O)N[C@@H](CCc1ccccc1)[C@]1(C(=O)OC)CCCC1=O | 0% | -12% | -11%
CC(=O)OCCn1c2nc(=O)[nH]c(=O)c-2nc2cc(C)c(C)cc21 | 14µM* | 10%[57.5 µM] | 15%
CSc1ccc(/C=C2/C(C)=C(CC(=O)O)c3cc(F)ccc32)cc1 | -1% | x | -27%
O=C1c2cc(Br)ccc2O[C@@H](c2ccc3c(c2)OCO3)[C@@H]1O | 6% | 3% | u
CCOC(=O)C1CCN(C(=O)c2ccccc2NS(=O)(=O)c2ccc(F)c(F)c2)CC1 | 4% | 9% | 2%
COc1cccc([C@@H]2Oc3ccc(OC)cc3C(=O)[C@H]2OC(=O)NCc2ccco2)c1 | 0% | -4% | 5%
C/C(N=NC(=[SH+])SCc1ccccc1)=C1\C=CC=CN1.[Cl][Cu] | -32%[14.2 µM] | x | x
CCCSc1nc2cc(C)c(C)cc2n1CC(O)CO (stereo unspecified) | 5% | -7% | -3%
CC(C)(C)OC(=O)NCCCC1=CC2=CC(=O)C(C)(OC(=O)c3cnc4ccccc4n3)C(=O)C2=CO1 (stereo unspecified) | 3% | -3% | -10%
Cc1[nH]n(-c2ccccc2)c(=O)c1N=Nc1cccc(S(=O)(=O)N2CCOCC2)c1 | x | x | -5%
Nc1[nH]n(-c2ccccc2)c(=O)c1N=Nc1ccc2c(c1)OCO2 | -2% | 22µM* | -28%
c1ccc2n[nH]nc2c1 | 16µM* | x | 8%[21.7 µM]
COc1ccc2c(c1)O[C@H](c1ccc3c(c1)OCO3)[C@@H](OC(=O)NC1CCCC1)C2=O | 3% | -5% | -9%
c1ccc(Nc2nc(NCc3ccco3)c3ccccc3n2)cc1 | 8% | u | -2%
Cc1cc(Nc2ccc(O)cc2)ccc1N | 28µM* | x | u
COc1cc2c(cc1OC)C(/C=C/c1ccc(OC)c(OC)c1OC)=NCC2 | -1% | 18% | 3%
CN(C)S(=O)(=O)c1ccc(-c2csc(N/N=C/c3ccc(O)cc3)n2)cc1 | 6% | 11µM* | -9%
CN(C)C(=O)c1ccc(-c2nc(NCc3ccccc3)c3ccccc3n2)cc1 | 7% | 25% | x
COc1ccccc1N=c1oc2cc(O)ccc2cc1C(=O)NCC1CCCO1 (stereo unspecified) | 16% | x | 7%
CCNc1ncc2nc(-c3ccccc3)c(=O)n(CCC#N)c2n1 | 3% | x | x
CCC(/C=C1\Sc2ccc(OC)cc2N1CCO)=C\c1sc2ccc(OC)cc2[n+]1CCO | -190% | 14µM* | u
CSCC[C@H](NC(=O)[C@H](Cc1ccccc1)NC[C@@H](NC[C@@H](N)CS)C(C)C)C(=O)O | -25% | x | u
COc1ccc(/C=N/NC(=O)c2cccnc2)cc1COc1ccc(NC(C)=O)cc1 | 5% | 1%[57.5 µM] | 2%
CO[C@H]1C=CO[C@@]2(C)Oc3c(C)c(O)c4c(O)c(c(C=NN5CCN(C6CCCC6)CC5)c(O)c4c3C2=O)NC(=O)C(C)=CC=C[C@H](C)[C@H](O)[C@@H](C)[C@@H](O)[C@@H](C)[C@H](OC(C)=O)[C@@H]1C | 24% | 8.9µM* | u
